Screening results from PubChem BioAssay.
In the library only some 11% were active in any assay of this set; here they are far more common.
AMA1 RON2 block: inhibitors of Plasmodium falciparum AMA1-RON2 interaction; AlphaScreen AMA1-biotinylated RON2 peptide binding; Potency, µM (doses to about 58.2 µM), for the others: at the top dose activity change, negative = inhibition, most hits filed as inhibitors; actives 0.2% (n = 360,000); AID 720542;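 also: 0% = vehicle wells and -100% = peptide control; nearly all actives have a fitted effect of over 45% in size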
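AMA1 (3D7) with his tag at 25 nM final met compounds first, then biotinylated RON2 peptide at 25 nM; detection used donor plus acceptor beads, 10 µg/mL apiece, read by AlphaScreen after 30 min at room temperature.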
AmpC inh detg: AmpC beta-lactamase inhibition with detergent present; P00811; AmpC hydrolysis of nitrocefin, absorbance 480 nm, 0.01% Triton; Potency, µM (titrated, usually from 114 µM), without a hit: at the top dose activity change, negative = inhibition, actives largely listed as inhibitors; actives 0.041% (n = 370,000); AID 485294;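 also: 0% = no-compound wells and -100% = no-enzyme wells; nearly all actives have a fitted effect of over 25% in size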
Target sequence (P00811 whole entry, looked up): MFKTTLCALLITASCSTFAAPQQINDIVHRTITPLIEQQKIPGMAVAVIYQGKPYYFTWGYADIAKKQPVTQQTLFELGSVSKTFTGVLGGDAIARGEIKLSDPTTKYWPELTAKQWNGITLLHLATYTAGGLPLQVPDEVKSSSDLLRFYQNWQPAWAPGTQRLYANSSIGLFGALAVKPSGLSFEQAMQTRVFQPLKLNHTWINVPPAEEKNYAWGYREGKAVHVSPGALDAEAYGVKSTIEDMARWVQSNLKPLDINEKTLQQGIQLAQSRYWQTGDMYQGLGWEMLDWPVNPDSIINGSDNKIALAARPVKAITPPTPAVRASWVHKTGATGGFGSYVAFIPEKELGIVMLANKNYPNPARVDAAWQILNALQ
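20 mM phosphate pH 7.0 + 0.01% (detergent screen) or 0.0001% Triton X-100; 5.3 nM AmpC reagent; cpd preinc 15 min RT; nitrocefin (800 uM stock) to start; A480 q20 s × 4 min; Activity was normalised to no-enzyme and no-compound control wells.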
Pf growth 48h: inhibits P. falciparum growth in the first generation, 48 h | actives 5.9% (n = 310,000) | AID 504832 | Potency, µM (series often up to 28.7 µM), inactives show at the highest dose activity change, negative = inhibition, actives largely listed as inhibitors | P. falciparum luciferase growth in erythrocytes, 48 h
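Luminescence readout; reporter = integrated firefly luciferase in P. falciparum. RBC culture at 2% hematocrit, 0.1% parasitemia final, 37 C/5% CO2; decreased signal taken as growth inhibition.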
Pf growth 96h: P. falciparum growth inhibition at 96 hours | P. falciparum luciferase reporter growth, 96 h | Potency, µM (doses to about 28.7 µM), inactives show top-dose activity change, negative = inhibition, most hits filed as inhibitors | actives 6.9% (n = 320,000)
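Compounds incubated with erythrocytes infected by luciferase-expressing P. falciparum (2% hematocrit, 0.05% parasitemia final) for 96 hours, 37 C in 5% CO2. Growth inhibition scored as decreased luciferase luminescence.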
AmpC inh no detg: AmpC beta-lactamase inhibition without detergent. Potency, µM (doses to about 57.1 µM), for inactives: at the highest dose activity change, negative = inhibition, most hits filed as inhibitors. actives 0.52% (n = 330,000). P00811. AmpC nitrocefin hydrolysis, absorbance 480 nm, 0.0001% Triton;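 also: plate controls were no compound for no effect and no enzyme for full effect; nearly all actives have a fitted effect of over 20% in size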
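20 mM phosphate pH 7.0 + 0.01% (detergent screen) or 0.0001% Triton X-100; 5.3 nM AmpC reagent; cpd preinc 15 min RT; nitrocefin (800 uM stock) to start; A480 q20 s × 4 min; Activity was normalised to no-enzyme and no-compound control wells.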
HCV inh: blocks hepatitis C virus | actives 3.4% (n = 340,000) | Potency, µM (doses to about 41.8 µM), for the others: at the top dose activity change, negative = inhibition, usual class: inhibitors | AID 651820 | Huh7.5.1 HCVcc-Cre infection, luciferase reporter, 44 h
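Cells (1,000/well) were plated 4 h before compound, then infected with HCVcc-Cre virus (~0.5 moi). After 44 h further culture, infection was read as luciferase luminescence following a 15 min substrate incubation at room temperature.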
An asterisk follows results filed as active; ? = inconclusive; nt = no result given; [ ] = another dose, or the depositor's remark. Calls follow the shape of the dose curve; as a rule, active = well fitted curve in the direction sought with a large enough effect; inconclusive = small, poorly fitted or top-dose-only effect, or another doubt; inactive = no such curve, though single readings can be large; an effect the other way counts as inactive or inconclusive. Unless noted, % is scaled to controls: 0 for no effect and ±100 for the full control effect; potency is read from the fitted curve at half-maximal effect.

SMILES	AMA1 RON2 block	AmpC inh detg	Pf growth 48h	Pf growth 96h	AmpC inh no detg	HCV inh
Cc1ccc(CNC(=O)Cn2nc(N3CCN(c4ccccc4)CC3)ccc2=O)cc1	nt	2%	nt	nt	nt	nt
O=C(CCN1CCCCO1)N1CCCC(Nc2cccc(F)c2)C1 (stereo not drawn)	16%	2%	38%	?	-13%	13%
CC1(C)SC2[C@@H](N=CN3CCCCCC3)C(=O)N2[C@H]1C(=O)O (stereo partly drawn)	nt	nt	?	17µM*	nt	nt
Cc1ccc(OCc2cc(=O)n3ccsc3n2)c(NC(=O)c2ccco2)c1	nt	-2%	nt	nt	nt	nt
Cc1cc(-c2ccc(C(C)C)c(S(=O)(=O)N3CCN(c4ccccn4)CC3)c2)on1	-5%	2%	?	?	21%	11µM*
Cc1ccc(N2CCCn3c2nc2c3c(=O)n(CC(=O)OCc3ccccc3)c(=O)n2C)cc1C	nt	?	12µM*	5.2µM*	-14%	nt
CCOc1ccc(CN(C)c2nc(-c3cccnc3)nc3ccccc23)cc1OC	-23%	-9%	12µM*	?	143%	?
COc1cc(NC(=S)NC(=O)c2cc(C)cc(C)c2)ccc1NC(=O)c1cccs1	24%	-1%	?	2.9µM*	-19%	?
COc1ccc(-c2noc(CCC(=O)NCCc3cccc(C)c3)n2)cc1	1%	6%	15%	-22%	26%	8.9µM*
CCOC(=O)c1c(NC(=O)c2nc(SC)ncc2Cl)sc(C)c1C	nt	3%	nt	nt	nt	nt
Cc1ccc(Nc2nc(N/N=C\c3ccc4c(c3)OCO4)nc(N3CCOCC3)n2)cc1	83%	3%	10µM*	?	2%	11µM*
COc1ccc(CCNc2nc(C)nc3c2oc2ccccc23)cc1OC	-3%	-1%	nt	-71%	125%	?
CC(C)N(Cc1ccccc1)C(=O)CN1C(=O)CSc2ccc(S(=O)(=O)N3CCCC3)cc21	nt	0%	nt	nt	nt	nt
Cc1ccc(C)c(CN2CCC(CNC(=O)CCc3nnc4ccc(N5CCC(C)CC5)nn34)CC2)c1	7%	1%	?	?	205%	-28%
Cc1ccc(CSCC(=O)N2CCN(c3ccccc3F)CC2)cc1	nt	-6%	nt	nt	nt	nt
CC(C)(C)OC(=O)N1CCC(c2c(C(=O)N3CCN(C(=O)c4ccco4)CC3)cnn2-c2ccc(F)cc2F)CC1	-11%	-5%	9.3µM*	50%	153%	11%
O=C(NCc1nc2cccnc2n1Cc1ccc(F)cc1)c1ccccc1C(F)(F)F	nt	-2%	nt	nt	nt	nt
CCCC(=O)Nc1nc2ccc(OC)cc2s1	-2%	?	35%	66%	-24%	?
CCN(C(=O)c1cn(C)c(=O)c2cc(OC)c(OC)cc12)c1cc(C)ccc1C	8%	-10%	9.3µM*	71%	66%	-21%
CCN1CCCc2cc(CN(CCN3CCOCC3)C(=S)Nc3ccc(OC)c(Cl)c3)ccc21	-3%	0%	?	19µM*	34%	-17%
Cn1c(=O)c2c(nc(NCCc3ccccc3)n2Cc2ccc(F)cc2)n(C)c1=O	-13%	1%	12µM*	?	58%	?
CCOc1ccc(-c2nonc2NC(=O)c2oc3ccc(Cl)cc3c2C)cc1	nt	27%	nt	nt	nt	nt
CC(C)(C)NC(=O)CSc1nc(O)cc(=O)n1-c1ccccc1F	0%	?	2.6µM*	42%	-45%	22%
COc1ccc(-c2nnc(NC(=O)c3ccc([N+](=O)[O-])o3)o2)c(OC)c1	61%	-7%	15µM*	12µM*	-6%	?
O=C(Cn1cnc2c(oc3ccccc32)c1=O)Nc1ccccc1C(F)(F)F	nt	18%	nt	nt	nt	nt
SMILES	AMA1 RON2 block	AmpC inh detg	Pf growth 48h	Pf growth 96h	AmpC inh no detg	HCV inh
O=C(C1CC1)N1CCc2cc(Br)cc(S(=O)(=O)N3CCN(c4ccccc4)CC3)c21	nt	2%	nt	nt	nt	nt
COc1ccc(CCn2c(SCC(=O)Nc3cc(C)on3)nc3ccccc3c2=O)cc1OC	11%	2%	46%	0%	-26%	14%
Cc1nn(-c2ccccc2)c(Cl)c1C1C(C#N)=C(N)Oc2c1c(C)nn2-c1ccccc1 (stereo not drawn)	-2%	-6%	10µM*	10µM*	-26%	0%
CC(=O)c1cc(C(=O)N2CCc3c([nH]c4ccccc34)C2CC(C)C)[nH]n1 (stereo not drawn)	8%	-5%	?	9.3µM*	0%	4%
Cc1cccc(NC(=O)NCCOCCn2c(=O)oc3ccccc32)c1C	nt	14%	nt	nt	nt	nt
COC(=O)c1ccc(NC(=O)C(=O)NCCc2csc3nc(-c4ccccc4F)nn23)cc1	nt	3%	nt	nt	nt	nt
c1ccc(-c2nnsc2-c2ncc[nH]2)cc1	-2%	-1%	21%	4%	-25%	8%
O=C(Nc1cccc(Cl)c1)C1C2CCC3C(CCC21)C3(Cl)Cl (stereo not drawn)	10%[2.32 µM]	?	9.3µM*	?	-43%	?
CCc1ccccc1OCC(=O)Nc1ccc(F)c(S(=O)(=O)N2CCOCC2)c1	23%	?	?	13µM*	-7%	?
COc1ccc(NC(=O)CSc2ccc(NC(C)=O)cc2)cc1S(=O)(=O)N1CCOCC1	3%	nt	nt	nt	-7%	0%
Cc1cccc(C)c1NC(=O)CN1CCN(C(=O)CNC(=O)Cc2cccc3ccccc23)CC1	-1%	nt	nt	nt	nt	nt
COc1cccc(C2CCCN2Cc2nc(-c3cnccn3)no2)c1 (stereo not drawn)	1%	-6%	13µM*	14%	25%	10%
COc1ccc(OC)c(NC(=O)c2ccc3nc(C(C)C)oc3c2)c1	nt	5%	nt	nt	nt	nt
CCOC(=O)CSc1nnc2n1C(C)(C)Cc1ccccc1-2	2%	-2%	-13%	?	-1%	-4%
COc1ccccc1C(=O)Nc1cccc(C(=O)OCc2cc(=O)n3nc(C)sc3n2)c1	nt	-1%	nt	nt	nt	nt
COc1ccccc1N(C)S(=O)(=O)c1ccc(Cl)c(C(=O)NCC2(N(C)C)CCCCC2)c1	-9%	-19%	?	9.3µM*	7%	?
CCc1ccccc1NC(=O)CN1CCN(C(=O)CNC(=O)Cc2cccc3ccccc23)CC1	-5%	-10%	?	?	189%	11µM*
Cc1ccccc1-c1cc(C(=O)NCc2cccc(C(F)(F)F)c2)nn1CC1CC(c2cccc([N+](=O)[O-])c2)=NO1 (stereo not drawn)	-4%	-9%	3.7µM*	6.6µM*	-42%	-30%
COc1cccc(Cc2nc3ccccc3nc2SCC(=O)Nc2cc(OC)ccc2OC)c1	nt	14%	nt	nt	nt	nt
COc1ccccc1OCC(O)Cn1c(=N)n(Cc2ccccc2)c2ccccc21 (stereo not drawn)	-16%	-14%	9.3µM*	?	21%	?
Cn1c(SCc2ccc(C(F)(F)F)cc2)nc2c([nH]c3ccccc32)c1=O	nt	9%	nt	nt	nt	nt
